Measurements taken from article PMC7862700, “An all-to-all approach to the identification of sequence-specific readers for epigenetic DNA modifications on cytosine”.

Key:
Test in all cases: DAPPL (digital affinity profiling via proximity ligation, sequencing); 10 mM Tris-HCl pH 7.5, 50 mM NaCl, 1 mM DTT, 4% glycerol, room temperature, 30 min; GST-TFs on glutathione beads, 16-mer random dsDNA library, 0.1% formaldehyde crosslink after washing; high values mean tight binding
Conditions in all cases: protein: recombinant; tags: N-terminal GST; dsDNA, one strand shown
FLI1 = biological target: T1, FLI1 (Homo sapiens, UniProt Q01543 1-452)
T1 sequence: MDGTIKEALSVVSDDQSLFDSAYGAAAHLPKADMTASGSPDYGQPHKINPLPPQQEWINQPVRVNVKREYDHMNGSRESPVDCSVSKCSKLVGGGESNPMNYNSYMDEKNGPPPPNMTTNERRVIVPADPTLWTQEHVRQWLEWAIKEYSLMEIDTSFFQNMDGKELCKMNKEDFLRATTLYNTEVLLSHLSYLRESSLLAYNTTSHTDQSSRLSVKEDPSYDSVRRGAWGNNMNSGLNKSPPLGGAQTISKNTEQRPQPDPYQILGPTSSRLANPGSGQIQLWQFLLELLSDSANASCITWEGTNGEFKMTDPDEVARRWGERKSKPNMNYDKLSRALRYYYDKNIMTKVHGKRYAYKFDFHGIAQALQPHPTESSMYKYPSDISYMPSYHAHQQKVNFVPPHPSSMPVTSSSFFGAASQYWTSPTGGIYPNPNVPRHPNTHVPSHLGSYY
How it was run: (§1)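 Pools were built from human transcription factors expressed in yeast as GST fusions, captured on glutathione beads and DNA-barcoded, along with a tag-only sample. Incubation with 200 nmole of a 16-mer random double-stranded DNA library lasted 30 min at room temperature in Tris/NaCl/DTT/glycerol buffer, and was followed by washing, 0.1% formaldehyde crosslinking, proximity ligation, PCR amplification and Illumina NextSeq500 sequencing. Binding signal is the quotient of each hexamer's read frequency for a factor and its frequency for the tag-only sample.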

ELK1 = biological target: T2, ELK1 (Homo sapiens, UniProt P19419 1-428)
T2 sequence: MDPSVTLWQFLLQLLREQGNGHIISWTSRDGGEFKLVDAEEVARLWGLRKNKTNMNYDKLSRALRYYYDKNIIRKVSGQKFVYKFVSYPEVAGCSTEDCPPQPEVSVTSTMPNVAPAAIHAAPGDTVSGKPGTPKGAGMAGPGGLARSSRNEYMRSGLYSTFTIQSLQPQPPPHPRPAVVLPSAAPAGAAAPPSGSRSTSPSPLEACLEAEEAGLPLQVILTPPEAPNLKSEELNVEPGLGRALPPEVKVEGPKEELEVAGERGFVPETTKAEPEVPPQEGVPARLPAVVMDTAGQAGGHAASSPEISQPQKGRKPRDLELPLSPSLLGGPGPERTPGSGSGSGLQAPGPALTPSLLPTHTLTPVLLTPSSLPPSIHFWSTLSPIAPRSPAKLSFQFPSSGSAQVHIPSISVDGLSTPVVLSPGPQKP
How it was run: as §1

ELF1 = ELF1 (Homo sapiens, UniProt P32519 1-619)
How it was run: as §1

ETV5 = ETV5 (Homo sapiens, UniProt P41161 1-510)
How it was run: as §1

ELF3 = biological target: T3, ELF3 (Homo sapiens, UniProt P78545 1-371)
T3 sequence: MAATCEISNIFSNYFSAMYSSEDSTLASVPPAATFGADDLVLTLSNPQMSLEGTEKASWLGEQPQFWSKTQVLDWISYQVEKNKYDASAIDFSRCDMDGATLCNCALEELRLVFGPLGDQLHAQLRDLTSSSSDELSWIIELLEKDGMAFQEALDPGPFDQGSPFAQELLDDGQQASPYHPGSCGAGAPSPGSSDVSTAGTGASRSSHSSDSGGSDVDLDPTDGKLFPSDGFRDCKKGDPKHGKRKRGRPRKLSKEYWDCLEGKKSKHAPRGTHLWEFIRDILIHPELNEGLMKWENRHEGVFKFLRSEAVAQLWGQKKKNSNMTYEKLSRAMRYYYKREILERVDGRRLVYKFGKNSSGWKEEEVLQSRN
How it was run: as §1

ETV1 = ETV1 (Homo sapiens, UniProt P50549 1-477)
How it was run: as §1

ETV3L = biological target: T4, ETV3L (Homo sapiens, UniProt Q6ZN32 1-361)
T4 sequence: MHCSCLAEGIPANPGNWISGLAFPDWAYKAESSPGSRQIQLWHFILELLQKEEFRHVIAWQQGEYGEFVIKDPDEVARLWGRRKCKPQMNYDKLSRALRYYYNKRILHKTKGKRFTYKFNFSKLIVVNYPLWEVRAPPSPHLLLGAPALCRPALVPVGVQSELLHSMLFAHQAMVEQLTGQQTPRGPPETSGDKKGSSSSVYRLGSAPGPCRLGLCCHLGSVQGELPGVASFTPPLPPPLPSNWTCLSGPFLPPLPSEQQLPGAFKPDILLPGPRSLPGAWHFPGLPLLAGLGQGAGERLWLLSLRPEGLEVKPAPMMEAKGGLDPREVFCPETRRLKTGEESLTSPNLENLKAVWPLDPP
How it was run: as §1

ETS2 = biological target: T5, ETS2 (Homo sapiens, UniProt P15036 1-469)
T5 sequence: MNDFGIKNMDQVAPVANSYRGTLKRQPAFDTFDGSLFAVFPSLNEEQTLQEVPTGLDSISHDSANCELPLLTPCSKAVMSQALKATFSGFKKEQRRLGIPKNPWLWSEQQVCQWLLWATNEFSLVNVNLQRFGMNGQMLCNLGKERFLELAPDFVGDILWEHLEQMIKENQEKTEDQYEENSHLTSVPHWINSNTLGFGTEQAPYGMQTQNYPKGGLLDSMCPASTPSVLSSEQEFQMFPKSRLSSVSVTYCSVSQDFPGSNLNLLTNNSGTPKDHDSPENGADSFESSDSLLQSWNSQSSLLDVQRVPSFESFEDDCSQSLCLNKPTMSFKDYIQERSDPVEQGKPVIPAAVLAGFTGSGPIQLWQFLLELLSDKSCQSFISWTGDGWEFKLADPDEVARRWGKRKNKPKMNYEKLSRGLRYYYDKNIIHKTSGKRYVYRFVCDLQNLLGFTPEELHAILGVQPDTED
How it was run: as §1

ETV7 = biological target: T6, ETV7 (Homo sapiens, UniProt Q9Y603 1-341)
T6 sequence: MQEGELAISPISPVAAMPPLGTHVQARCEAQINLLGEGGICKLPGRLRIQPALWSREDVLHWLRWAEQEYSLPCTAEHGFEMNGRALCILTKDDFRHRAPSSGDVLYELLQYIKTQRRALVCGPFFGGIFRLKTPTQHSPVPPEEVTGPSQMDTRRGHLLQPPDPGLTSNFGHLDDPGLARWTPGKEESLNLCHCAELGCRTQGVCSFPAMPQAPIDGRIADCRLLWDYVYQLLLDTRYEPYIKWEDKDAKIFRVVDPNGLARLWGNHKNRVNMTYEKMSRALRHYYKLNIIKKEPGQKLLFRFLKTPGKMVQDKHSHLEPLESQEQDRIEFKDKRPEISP
How it was run: as §1

ETV3 = biological target: T7, ETV3 (Homo sapiens, UniProt P41162-2 1-143)
T7 sequence: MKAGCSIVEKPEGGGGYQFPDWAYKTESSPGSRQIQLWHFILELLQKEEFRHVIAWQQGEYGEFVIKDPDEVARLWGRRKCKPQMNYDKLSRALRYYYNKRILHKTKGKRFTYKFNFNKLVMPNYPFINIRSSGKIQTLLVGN
How it was run: as §1

ETV1, sequence (P50549 whole entry): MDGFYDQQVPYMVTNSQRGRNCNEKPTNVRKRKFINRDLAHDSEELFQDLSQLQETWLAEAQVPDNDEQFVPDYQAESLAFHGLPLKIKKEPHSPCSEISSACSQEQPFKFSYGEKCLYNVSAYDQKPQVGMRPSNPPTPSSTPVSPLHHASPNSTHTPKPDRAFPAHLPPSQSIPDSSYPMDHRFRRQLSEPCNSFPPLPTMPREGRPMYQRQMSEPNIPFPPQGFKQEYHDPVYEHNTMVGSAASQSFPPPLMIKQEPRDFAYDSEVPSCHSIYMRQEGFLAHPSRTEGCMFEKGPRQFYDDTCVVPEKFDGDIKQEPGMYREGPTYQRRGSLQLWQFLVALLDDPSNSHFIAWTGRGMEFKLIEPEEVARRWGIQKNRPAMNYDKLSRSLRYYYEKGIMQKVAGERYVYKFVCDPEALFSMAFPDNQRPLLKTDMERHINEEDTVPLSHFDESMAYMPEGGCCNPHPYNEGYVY
ELF1, sequence (P32519 whole entry): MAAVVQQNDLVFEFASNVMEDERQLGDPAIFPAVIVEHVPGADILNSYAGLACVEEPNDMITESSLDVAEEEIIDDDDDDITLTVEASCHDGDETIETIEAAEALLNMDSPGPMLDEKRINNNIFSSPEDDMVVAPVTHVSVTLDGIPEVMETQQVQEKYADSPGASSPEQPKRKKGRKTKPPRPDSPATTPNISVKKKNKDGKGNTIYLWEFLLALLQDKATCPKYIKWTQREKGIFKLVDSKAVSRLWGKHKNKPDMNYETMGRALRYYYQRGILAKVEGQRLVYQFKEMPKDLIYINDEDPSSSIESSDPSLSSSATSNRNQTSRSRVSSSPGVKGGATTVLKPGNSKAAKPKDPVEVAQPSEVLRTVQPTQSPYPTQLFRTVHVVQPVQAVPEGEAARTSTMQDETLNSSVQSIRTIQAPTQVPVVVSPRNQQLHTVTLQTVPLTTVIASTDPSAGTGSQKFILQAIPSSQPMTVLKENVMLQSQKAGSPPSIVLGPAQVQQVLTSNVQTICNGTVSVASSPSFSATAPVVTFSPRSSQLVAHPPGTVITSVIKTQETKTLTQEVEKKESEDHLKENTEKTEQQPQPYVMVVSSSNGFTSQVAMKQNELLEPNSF
ETV5, sequence (P41161 whole entry): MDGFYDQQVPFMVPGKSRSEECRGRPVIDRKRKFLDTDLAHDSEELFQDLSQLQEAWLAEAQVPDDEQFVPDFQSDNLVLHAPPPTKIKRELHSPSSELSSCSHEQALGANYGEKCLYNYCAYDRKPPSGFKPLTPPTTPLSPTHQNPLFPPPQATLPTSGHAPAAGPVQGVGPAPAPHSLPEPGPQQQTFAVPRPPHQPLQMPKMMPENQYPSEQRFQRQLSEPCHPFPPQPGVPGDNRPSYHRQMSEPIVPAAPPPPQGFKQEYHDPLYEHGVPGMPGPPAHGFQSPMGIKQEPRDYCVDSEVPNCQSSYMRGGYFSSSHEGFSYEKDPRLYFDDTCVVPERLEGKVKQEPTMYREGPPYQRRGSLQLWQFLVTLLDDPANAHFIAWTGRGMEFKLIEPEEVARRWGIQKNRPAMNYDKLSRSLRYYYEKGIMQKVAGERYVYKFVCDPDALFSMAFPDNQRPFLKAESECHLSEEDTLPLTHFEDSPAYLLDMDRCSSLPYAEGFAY

With GTTGTA the binding signal (FLI1) was 1.01 fold enrichment (6-mer frequency, TF over GST control), the binding signal (ELK1) was 1.07 fold enrichment (6-mer frequency, TF over GST control) and the binding signal (ELF1) was 1.01 fold enrichment (6-mer frequency, TF over GST control). The binding signal (ETV5) was 1.08 fold enrichment (6-mer frequency, TF over GST control), the binding signal (ELF3) was 1.04 fold enrichment (6-mer frequency, TF over GST control) and the binding signal (ETV1) was 1.01 fold enrichment (6-mer frequency, TF over GST control). The binding signal (ETV3L) was 1.07 fold enrichment (6-mer frequency, TF over GST control), the binding signal (ETS2) was 1.03 fold enrichment (6-mer frequency, TF over GST control) and the binding signal (ETV7) was 1.06 fold enrichment (6-mer frequency, TF over GST control). For the same sequence, the binding signal (ETV3) was 1.01 fold enrichment (6-mer frequency, TF over GST control).
